Screens deposited in PubChem BioAssay by Center for Chemical Genomics, University of Michigan.
The sample as a whole holds a higher share of hits than the screen did.
Dicer inh – inhibitors of human Dicer processing of pre-microRNA | Q9UPY3 | cat-ELCCA pre-miR-21 Dicer processing, chemiluminescence; stronger effect = higher value | z-score at 25 µM | actives 6% (n = 47,000) | AID 1347074; in the data active = z-score above about 3, passing the limit was not always enough;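 also: plate controls were vehicle for no effect and no enzyme for full effect; higher signal means more uncleaved substrate so more Dicer inhibition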
* marks the source's active call; other numbers are inactive results.

SMILES	Dicer inh
CCCOC(=O)c1c(NC(=O)Cn2nc([N+](=O)[O-])cc2C)sc2c1CCCC2	4.3*
CCc1ccc(C2c3c(oc4cc(C)c(C)cc4c3=O)C(=O)N2CCCN(C)C)cc1 (centres undefined)	0.58
Cc1ccc(NC(=O)N(C2=NCC(C)(C)S2)c2ccc(F)c(Cl)c2)cc1	1.7
Cc1cccc(NS(=O)(=O)c2ccc3c4c(cccc24)C(=O)N3)c1C	-0.37
CN(C)c1ccc(NCc2cccc(Br)c2)cc1	-0.99
Cn1c2c(c(=O)n(C)c1=O)CN(CCCC(=O)O)CN2	-1.9
Cc1ccc2c(c1)C(O)(CC(=O)c1ccc(C(C)(C)C)cc1)C(=O)N2 (centres undefined)	-0.13
O=C1CC(c2cccs2)CC2=C1C(c1ccc(Cl)c(F)c1)Nc1ccccc1N2 (centres undefined)	4.2*
O=[N+]([O-])c1ccsc1NCc1ccccc1	-1.1
COC(=S)Nc1ccc(C(C)C)cc1	-0.07
CC(C)(C)c1ccc(NC(=O)NC2CCCc3ccccc32)cc1 (centres undefined)	1.4
CC(C)(C)C1CCc2c(sc(NC(=O)COc3ccccc3)c2C(N)=O)C1 (centres undefined)	-1.3
O=C(c1cccnc1)N1CCN(C(=O)c2ccco2)CC1	4.7*
CCN(CC)c1ccc(CNc2nc3ccccc3n2C(C)C)cc1	0.35
CCOC(=O)N1CCC(N2CCCC(C(=O)N3CCCC3)C2)CC1 (centres undefined)	0.17
Nc1ccc(-c2nc3cc4ccccc4cc3[nH]2)cc1	4*
CC(C)C(N)C(O)(c1ccccc1)c1ccccc1 (centres undefined)	3.9*
COc1ccc(/C=N/Nc2ncnc3scc(C)c23)cc1	2.5
CCOC(=O)Cn1c2ccccc2n2nc(C)nc12	-0.27
O=C(CS(=O)(=O)c1ccc(C(F)(F)F)cn1)NNC(=O)Nc1ccccc1	0.12
COc1ccc(OC)c(Sc2ccc(Cl)cc2[N+](=O)[O-])c1	0.07
COc1ccc(OC)c(C2Nc3ccc4ncccc4c3C3=C2C(=O)CCC3)c1 (centres undefined)	0.43
C=CC[n+]1sc2cc(Cl)ccc2c1C	-0.76
CCOC(=O)N1CCN(C(=O)c2ccc([N+](=O)[O-])o2)CC1	3.5*
N#Cc1cnn(C(=O)c2cnn(-c3ccc([N+](=O)[O-])cc3)c2C(F)(F)F)c1N	-0.59
SMILES	Dicer inh
COc1ccc(C2CC(=O)C3=C(C2)Nc2ccccc2NC3c2ccc(F)c(F)c2)cc1OC (centres undefined)	0.82
CCOc1ccc(-n2nc3cc(C)c(N)cc3n2)cc1	4.6*
CCCCN1Cc2c(n(CC(=O)OCC)c3cc(-c4ccccc4)nn3c2=O)C1=O	-0.3
Cn1c(-c2ccc(F)cc2)cnc1NCc1ccccc1Cl	2.1
O=S(=O)(NCCc1ccccn1)c1ccc2c(c1)OCCCO2	0.54
CC(C)(CC(=O)O)CC(=O)N1CCN(c2ccccn2)CC1	4.1*
CCc1cc(C)cc(OCC(O)Cn2c(C)[n+](C)c3ccccc32)c1 (centres undefined)	-0.79
CCOC(=O)c1c(C)nc2ccc(Cl)cc2c1-c1ccccc1	0.82
CC1CCC2C(=O)N(c3ccc(N4C(=O)C5CCC(C)CC5C4=O)cc3)C(=O)C2C1 (centres undefined)	2.8
CCCOC(=O)CSc1nnc(-c2ccc(N(C)C)cc2)o1	-1.4
CC(C)(C)c1cc(CC(=O)O)c2c(c1)C(C)(C)CC2	0.03
O=C(Nc1cccnc1)c1cc2c(ccc3ccccc32)o1	-0.39
Cc1cc(C)c2c(N)c(C(N)=O)sc2n1	0.03
CC(=O)Oc1ccc2oc(C)c(C(=O)OC(C)C)c2c1	0.44
O=C(NNS(=O)(=O)c1ccccc1)c1csc2ccc(Cl)cc12	0.6
CN1C(=O)C2(/C(=C(/O)c3ccccc3)C(=O)C(=O)N2CCCN2CCOCC2)c2ccccc21 (centres undefined)	5.3*
COC(=O)Cc1cc(=O)n(-c2nc3ccccc3[nH]2)[nH]1	4.6*
COc1ccc(NS(=O)(=O)c2ccc(NS(=O)(=O)c3ccc(Cl)cc3)cc2)cc1	-0.09
CCn1c(NCc2c(O)ccc3ccccc23)nc2ccccc21	-0.45
Cn1ccnc1Sc1cnc(=S)[nH]c1-c1ccc(Cl)cc1	-2.5
C(=N\Nc1cc(-c2ccccc2)nc2ncnn12)/c1ccc2c(c1)OCO2	-0.77
c1cc(CNc2ccc3c(c2)OCO3)ccn1	1.7
N#CC(C#N)=NNc1cc(-c2ccccc2)[nH]n1	-1.7
Cn1nc(OC(C)(C)C(=O)O)cc1C(F)(F)F	1.4
CCOC(=O)N/N=C/c1cccc(O)c1	1.2
SMILES	Dicer inh
COC(OC)c1[nH]c(=S)ncc1C(=O)O	-1.2
O=C(NCCc1ccccc1)c1cnn2c1NC(c1ccc(Br)cc1)CC2C(F)(F)F (centres undefined)	-0.32
COC(=O)c1sc(Br)c(Br)c1O	-0.72
CCOc1cc(CNc2ncc(-c3ccc(Br)cc3)n2C)ccc1O	3.4*
CCOc1ccc(C(Nc2ccccn2)c2ccc3ccc(C)nc3c2O)cc1 (centres undefined)	-2.3
Cc1ccc(-c2nnc3c4ccccc4c(C)nn23)cc1S(=O)(=O)N(C)C1CCCCC1	0.96
C=C(C)CC1C(=O)N(C(=O)c2c(Cl)cccc2Cl)N=C1C (centres undefined)	3.4*
Clc1ccc(Nc2nc(-c3ccncc3)nc3ccccc23)cc1	4*
CSc1sc(-c2ccnc(SCC(N)=O)n2)c(-c2ccccc2)c1C#N	1.3
Cc1cccc(Cn2c(=O)oc3ccc(C)cc32)c1	-0.24
COCCCN1C(=O)c2cccc3c(N4CCOCC4)ccc(c23)C1=O	0.75
NC(=O)c1ccc(NC(=O)c2nccnc2C(=O)O)cc1	0.08
CSc1nnc(-c2ccc(C(C)(C)C)cc2)n1Cc1ccccc1	-0.43
O=C(O)CCCCCN1C(=O)c2cccc3cccc(c23)C1=O	-0.24
COC(=O)c1c(NC(=O)Nc2cccc(Cl)c2)sc2c1CCCC2	3.4*
COc1cc2nc(-c3ccccc3)oc(=O)c2cc1OC	-0.18
O=C1OC(Nc2ccccc2Sc2ccc(Cl)cc2[N+](=O)[O-])c2ccccc21 (centres undefined)	0.08
CCOC(=O)Nc1c(C(=O)OCC)[nH]c2ccc(F)cc12	2.8
COc1cc(C2C(C(=O)OCC3CCCO3)=C(C)NC3=C2C(=O)CC(C)(C)C3)cc(Cl)c1O (centres undefined)	1.1
Cc1ccc(NC(c2cccnc2)c2ccc3cccnc3c2O)cc1C (centres undefined)	-0.31
CC(C)=NOC(=O)c1ccc(CSc2ccc(C(F)(F)F)cn2)o1	-1.5
COc1ccc(C2CC(=O)C=C(NC3Cc4ccccc4C3)C2)cc1OC (centres undefined)	0.62
CCOC(=O)c1sc(SC)c(S(C)(=O)=O)c1N	-0.95
S=C(Nc1ccc(Cl)cc1)Nc1ccc(Cl)cc1	1.8
Fc1ccc(NCn2nnc3cc(Cl)ccc32)cc1	1
COc1ccc(NC(=O)Nc2nnc(COc3ccccc3F)s2)cc1	3.5*
COCCNC(=O)c1nn2c(C(F)(F)F)c3c(nc2c1Cl)-c1ccccc1CC3	4.7*
